Shown are actives, neighbours in structure and some others; about 5.4% of the full set was active somewhere.
ALOX15B inhib: inhibitors of human 15-lipoxygenase 2 (ALOX15B); O15296; purified 15hLO-2, xylenol orange hydroperoxide absorbance; Potency, µM (titrated, usually from 57.1 µM), without a hit: at the top dose activity change, negative = inhibition, usual class: inhibitors; 0.56% of 110,000 active; also: potency is read from the fitted curve at half-maximal effect; nearly all actives have a fitted effect of over 60% in size
Target sequence (O15296 whole entry, looked up): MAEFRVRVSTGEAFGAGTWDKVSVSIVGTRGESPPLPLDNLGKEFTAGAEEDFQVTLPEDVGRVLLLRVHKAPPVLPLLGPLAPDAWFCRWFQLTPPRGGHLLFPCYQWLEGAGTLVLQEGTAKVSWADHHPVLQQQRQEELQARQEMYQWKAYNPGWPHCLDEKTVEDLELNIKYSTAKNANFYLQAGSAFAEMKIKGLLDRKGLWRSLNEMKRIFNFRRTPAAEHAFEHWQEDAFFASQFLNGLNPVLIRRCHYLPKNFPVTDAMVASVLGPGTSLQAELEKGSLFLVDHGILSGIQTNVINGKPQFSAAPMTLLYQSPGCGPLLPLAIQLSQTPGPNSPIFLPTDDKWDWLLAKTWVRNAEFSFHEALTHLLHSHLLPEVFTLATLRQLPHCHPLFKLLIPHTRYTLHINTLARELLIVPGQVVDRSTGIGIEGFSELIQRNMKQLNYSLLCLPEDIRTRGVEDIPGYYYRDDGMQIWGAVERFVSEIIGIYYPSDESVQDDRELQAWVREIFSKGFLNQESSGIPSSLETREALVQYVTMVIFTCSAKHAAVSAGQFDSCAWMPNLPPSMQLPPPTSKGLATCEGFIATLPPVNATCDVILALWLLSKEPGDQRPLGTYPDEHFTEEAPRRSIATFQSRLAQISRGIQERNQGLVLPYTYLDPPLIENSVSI
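Purified human 15hLO-2 (50 nM final) preincubated with compounds 15 min at room temperature in 25 mM Hepes pH 7.5, 0.01% Triton X-100, then 45 uM arachidonic acid added for 90 min; hydroperoxide detected via ferrous/xylenol orange, 573/405 nm absorbance ratio.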
PNC assembly inh: blocks assembly of the perinucleolar compartment; PC3M PTB-GFP, PNC prevalence imaging, 16 h; stronger effect = lower value; activity change (PNC), negative = inhibition, % at 10 µM; 3.1% of 140,000 active;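 active = readout at or below -70, meaning at least 70% loss of cells showing the perinucleolar compartment, a nuclear body marking cancer cells; inconclusive = readout between -30 and a set limit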;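 also: plate controls were DMSO wells for no effect and camptothecin positive control wells for full effect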
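Compounds are pinned in duplicate onto adhered PC3M cells stably expressing GFP-tagged PTB and incubated 16 h at 37 C. Cells are then fixed, nuclei stained with Hoechst, and PNC-positive cells counted.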
IMPase Li inh: membrane-permeable IMPase blocker, potentiated with lithium. CHO-M1 cells, IP1 TR-FRET (IP-One), carbachol + lithium. Potency, µM (highest dose often 59.4 µM), for the others: at the top dose activity, negative = IMPase inhibition, hits mostly inhibitors. 0.35% of 210,000 active;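 also: IP1 builds up when IMPase is blocked and the TR-FRET signal falls; potency is read from the fitted curve at half-maximal effect; plate controls were basal vehicle for no effect and high inhibitor control for full effect; nearly all actives have a fitted effect of over 50% in size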
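Readout is a homogeneous TR-FRET IP1 immunoassay (Ex 320, Em 665 and 620), where raised cytosolic IP1 lowers signal. Cells were CHO-M1 treated 30 min at 37C with test compounds plus a little lithium; AC50 values came from Hill-equation fitting.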
IMPase cell inh: cell-permeable inhibitors of inositol monophosphatase (IMPase) | P97697 | CHO-M1 cells, IP1 accumulation, HTRF TR-FRET ratio | inhibition (IP1 accumulation), % at 46.1 µM | AID 901 | 120,000 tested, under 10 active; active = well fitted curve in the direction sought with a large enough effect in the signal ratio, not every such curve was filed as active; inconclusive = small, poorly fitted or top-dose-only effect, or a change in a side signal; inactive = no such curve, though single readings can be large or run the other way; the % refers to the signal ratio;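 also: cells stimulated with carbachol in lithium chloride buffer; plate controls were DMSO basal wells for no effect and reference inhibitor wells for full effect; higher means more IMPase inhibition seen as more IP1 and lower FRET ratio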
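Carbachol-driven Gq signalling in CHO-M1 cells (2000/well) generates IP1. Compounds that block IMPase raise IP1 and so reduce the FRET signal from Eu-anti-IP1 and d2-IP1 after a 10 min room-temperature lysis.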
HPGD inh: inhibitors of human 15-hydroxyprostaglandin dehydrogenase (HPGD) | AID 894 | purified HPGD, NADH fluorescence kinetic, PGE2 substrate | Potency, µM, for the others: at the top dose activity change, negative = inhibition, usual class: inhibitors | 4.3% of 150,000 active; active = well fitted inhibition curve with a large enough effect, not every such curve was filed as active; inconclusive = small, poorly fitted or top-dose-only effect, or another doubt; inactive = no such curve, though single readings can be large or run the other way; also: potency is read from the fitted curve at half-maximal effect
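20 nM HPGD preincubated 15 min at room temperature with compound in 50 mM Tris-HCl pH 8, 0.01% Tween 20. Started with 1 mM NAD+ and 30 uM prostaglandin E2; NADH fluorescence (360/450 nm) read 5 times over 30-s intervals, last minus first.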
ALOX12 inhib: blocks human 12-lipoxygenase activity | P18054 | purified 12-hLO, xylenol orange hydroperoxide absorbance | Potency, µM (highest dose often 57.1 µM), for inactives: at the highest dose activity change, negative = inhibition, actives largely listed as inhibitors | 0.12% of 150,000 active | AID 1452; also: potency is read from the fitted curve at half-maximal effect; nearly all actives have a fitted effect of over 55% in size
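Hydroperoxide formation by human 12-lipoxygenase from 40 uM arachidonic acid was followed colorimetrically via ferric-xylenol orange complex, using the 573/405 nm absorbance ratio. Enzyme concentration was 150 nM, with 30 min reaction at room temperature.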
* hit, by the source's call; ? = inconclusive; / = no result shown; [ ] = another dose, or the depositor's remark. Unless noted, calls follow the shape of the dose curve; as a rule, active = well fitted curve in the direction sought with a large enough effect; inconclusive = small, poorly fitted or top-dose-only effect, or another doubt; inactive = no such curve, though single readings can be large; an effect the other way counts as inactive or inconclusive. Unless noted, % is scaled to controls: 0 for no effect and ±100 for the full control effect.

SMILES	ALOX15B inhib	PNC assembly inh	IMPase Li inh	IMPase cell inh	HPGD inh	ALOX12 inhib
COC(=O)Cc1ccc(NC(=S)N2CCN(c3ccc(F)cc3)CC2)cc1	/	-96*	11%	10	-3%	-1%
CCOC(=O)c1sc(NC(=O)c2cccc(S(=O)(=O)N3CCN(C)CC3)c2)cc1C	29%	-12	1%[38.3 µM]	-2	25µM*	-13%
Cc1[nH]c(=O)[nH]c(=O)c1S(=O)(=O)N(C)Cc1ccccc1	-4%	-106*	3%[38.3 µM]	0	-7%	-4%
COc1ccc2c(c1)[n+]([O-])c(/C(C)=N/NC(N)=S)c(C)[n+]2[O-]	-3%[11.4 µM]	/	/	/	/	3%[11.4 µM]
COc1ccc(/C=N/NC(=O)C(=O)N2CCCC2)cc1OC	/	-4	-6%	/	32µM*	1%
COc1ccc(/C(N)=N/OC(=O)N2CCOCC2)cc1	/	/	-3%	/	/	/
Cc1ccc(S(=O)(=O)/C(C#N)=C/c2c(N3CC(C)OC(C)C3)nc3ccccn3c2=O)cc1 (stereo not given)	-19%	29	-2%[38.3 µM]	2	14µM*	-11%
Brc1ccc2c(c1)c1cc(Br)ccc1n2CC1CO1 (stereo not given)	/	/	-1%	/	-5%	/
Cc1cc(C(=O)O)c(C)n1-c1ccccc1	-2%	1	5%[38.3 µM]	3	-2%	8%
Cc1cc(=O)[nH]c(SCC(=O)Nc2ccc(C(=O)O)cc2)n1	7%	16	-14%[38.3 µM]	4	22µM*	1%
[C-]#[N+]c1cc(-c2ccncc2)c(C)[nH]c1=O	/	/	-11%	/	/	/
CCOc1ccc(OCc2ccc(C(=O)N/N=C(\C)c3ccccn3)cc2)cc1	/	/	4%	/	/	/
O=C(Nc1ccc2c(c1)OCCO2)C1CCCN(S(=O)(=O)c2cccc3nsnc23)C1 (stereo not given)	-7%	-113*	61%[38.3 µM]	-5	-18%	-4%
Cc1cc(C)c(/C=C2/C(=O)Nc3ccccc32)[nH]1	?	/	/	12	/	-8%
O=C(c1cc2ccccc2o1)c1nc2c(n1O)CCCCC2	-3%	?	3%[38.3 µM]	8	14µM*	-14%
CCOC(=O)c1c(NC(=O)COc2cccc(C)c2C)sc2c1CCC(CC)C2 (stereo not given)	/	/	/	-6	/	/
O=P1(O)Oc2c(-c3ccccc3)cc3ccccc3c2-c2c(c(-c3ccccc3)cc3ccccc23)O1	/	/	5%	/	-8%	/
CCN(CC)S(=O)(=O)c1cccc(C(=O)Oc2cccc(NC(=O)c3cccs3)c2)c1	/	-108*	11%	/	-15%	0%
N=c1ccn2c(n1)O[C@@H]1[C@@H](O)[C@H](CO)O[C@H]12	2%	/	/	0	/	-4%
O=C(c1ccc2nc(N3CCOCC3)sc2c1)N1CCCC1	-3%	0	14%[38.3 µM]	-8	14µM*	-4%
CCN(CC)c1ccc2cc(-c3nc4ccccc4[nH]3)c(=O)oc2c1	-5%	-104*	4%	-2	-11%	2%
Cc1cccc(C)c1OC[C@@H](N)C(C)C	-11%	/	/	1	/	-5%
c1ccc(CN(CCN(Cc2ccccn2)Cc2ccccn2)Cc2ccccn2)nc1	/	/	54%	/	/	/
CCOC(=O)C1CCN(c2c(N3CCN(Cc4ccccc4)CC3)c(=O)c2=O)CC1	-1%	?	-7%[38.3 µM]	-4	-24%	7%
O=C(c1cn(-c2ccccc2)nc1-c1cccs1)N1CCOCC1	2%	73	-15%[38.3 µM]	-16	-3%	4%
SMILES	ALOX15B inhib	PNC assembly inh	IMPase Li inh	IMPase cell inh	HPGD inh	ALOX12 inhib
Cc1nc2c3cc(F)ccc3n(Cc3ccc(F)cc3)c2s1	/	80	11%	/	-16%	-1%
COc1ccc(/C=C2/C(=O)N(c3nc4ccccc4s3)N=C2CSc2ccc(Cl)cc2)cc1	/	-4	0%	-10	14µM*	-14%
CC1CCN(C(=O)c2cc3ccccc3c(=O)o2)CC1	/	-8	2%	/	25µM*	-3%
COc1cccc(NC(=O)CSc2nc(O)c(C/C=C/c3ccccc3)c(=O)[nH]2)c1	/	/	/	-1	/	/
CCOC(=O)C1CCc2sc(N)c(C#N)c21 (stereo not given)	-18%	-135*	15%[38.3 µM]	3	-16%	-14%
COc1ccc(-c2nc3cnc(N4CCN(C)CC4)nc3n(-c3ccc(OC)cc3)c2=O)cc1	2%	/	0%	/	/	/
O=[N+]([O-])c1cc(Cc2ccccc2)cc(C=Nc2ccc(N3CCOCC3)cc2)c1O	/	-21	3%	/	5µM*	-2%
Cc1ccccc1OCC(=O)Nc1sc2c(c1C(=O)OC(C)C)CCCC2	/	/	/	-11	/	/
CC(CN(C)Cc1ccccc1)OC(=O)c1ccccc1F (stereo not given)	/	-1	6%	-7	-11%	-1%
O=C(Nc1ccc(F)cc1)c1ccc(COc2ccccc2)cc1	/	?	13µM*	/	-11%	1%
CC1(C)Cc2nc3oc4c(N5CCOCC5)ncnc4c3cc2CO1	-22%	-109*	11%[38.3 µM]	8	?	1%
Cn1ncc([N+](=O)[O-])c1C(=O)Nc1nc2ccccc2n1CCN1CCCCC1	41%	-4	7.9µM*	8	-11%	-1%
N#C[C@@H](N=Nc1ccccc1C(=O)O)C(N)=O	-2%[11.4 µM]	/	2%	/	-5%	-1%[11.4 µM]
CC1CCN(C(=O)c2ccc(NC(=O)C3CCCO3)cc2)CC1 (stereo not given)	-1%	?	15%[38.3 µM]	-4	0.71µM*	-4%
Cc1nc(NCc2ccccc2)c2nc(-c3ccccc3)n(CCN(C)C)c2n1	58%	/	3%	/	?	-3%
CCOC(=O)N1CCN(C(=O)c2ccc(CSc3ccc(Cl)cc3)cc2)CC1	/	/	16%	/	/	/
COC(=O)c1ccc(NC(=O)CC2Nc3cc(C)c(C)cc3NC2=O)cc1 (stereo not given)	/	/	/	-1	/	/
Cc1ccn2c(Nc3c(C)cccc3C)c(-c3ccc(Cl)s3)nc2c1	/	/	/	-1	/	/
C=CCOC(=O)N[C@@H](Cc1ccccc1)/C(C(=O)OC)=C(\C)NCc1ccccc1	/	/	22%	/	-2%	/
COc1ccc(NC(=O)N2CCc3nc(COc4ccccc4)c4c(c3C2)CO[C@@H](C)C4)cc1	/	/	-12%	/	-5%	0%[11.4 µM]
O=[N+]([O-])c1ccc(/C=N/NS(=O)(=O)c2ccc(Cl)cc2)o1	/	82	-7%	/	28µM*	-4%
CCOc1ccc(C(=O)c2cc([N+](=O)[O-])ccc2N2CCOCC2)cc1	/	?	4%	/	2%	-1%
O=C(NCc1nc2ccccc2[nH]1)c1ccc(Cl)c(S(=O)(=O)N2CCCC2)c1	35%	?	22%[38.3 µM]	1	-3%	2%
CSc1ccccc1C(=O)NCCSC(C)(C)C	-5%	51	11%[38.3 µM]	9	25µM*	-2%
O=C(CCC(=O)OCC(=O)c1ccc(Cl)cc1)Nc1ccc(Oc2ccccc2)cc1	/	/	/	6	/	/
COc1ccc2c(c1)O[C@@H](c1cccc(C(F)(F)F)c1)[C@H](OC(=O)Nc1cc(OC)c(OC)c(OC)c1)C2=O	/	/	6%	/	-11%	/
Nn1c(Cc2cccc3ccccc23)nnc1SCc1ccc(Cl)c(Cl)c1	/	?	7%	/	2.8µM*	-4%
COCCn1c(=O)c(-c2cccs2)nc2cnc(N3CCOCC3)nc21	-8%	/	11µM*	/	/	/

Assay outcomes deposited in PubChem BioAssay by National Center for Advancing Translational Sciences (NCATS).
